The list is not random: actives were taken first. Their share in the collection is about 19%.
DT40 TDP1 no CPT: qHTS for Inhibitors of human tyrosyl-DNA phosphodiesterase 1 (TDP1): qHTS in cells in absence of CPT; DT40 Tdp1-/- hTDP1 cells, no CPT, ATP luminescence, 48 h; Potency, µM (series often up to 46.2 µM), without a hit: at the highest dose activity change, negative = growth inhibition, usual class: inhibitors; 420,000 compounds, 15% hits; AID 686978, 2013; note: potency is the fitted concentration of half-maximal effect; % is set by controls: 0 for no effect and ±100 for the full control effect; nearly all actives have a fitted effect of over 55% in size
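DT40 Tdp1-/-;hTDP1 cells, no CPT (DMSO vehicle only), 400 cells/well; compounds pin-transferred; ≥48 hr, 37 °C; CellTiter-Glo 30 min RT dark, luminescence read.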
HepG2 tox-1: qHTS for Inhibitors of TGF-b: Cytotox Counterscreen; HepG2 CAGA-GFP viability, ATP luminescence, 18 h; Potency, µM (titrated, usually from 46.1 µM), inactives show at the top dose activity change, negative = cytotoxicity, actives largely listed as cytotoxic; 410,000 compounds, 0.76% hits; AID 588856, 2011; note: potency is the fitted concentration of half-maximal effect
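HepG2 CAGA-GFP cells (1000/well, DMEM with 1% FBS) received compound, then TGF-beta at 500 pg/mL final, and were incubated 18 hours at 37 degrees C. Viability was read by CellTiter-Glo luminescence. Media-only wells were set as complete cell-killing and DMSO as no toxicity.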
IL-1B inflam inh: qHTS for Inhibitors of Inflammasome Signaling: IL-1-beta AlphaLISA Primary Screen. THP-1 LPS/ATP IL-1B secretion, AlphaLISA, 16 h; active compounds read low. activity change, % at 57.5 µM. 360,000 compounds, 4.7% hits; in the data active = activity change below about -50%; inconclusive = mostly about -30% to -49%; note: % is set by controls: 0 for no effect and ±100 for the full control effect
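THP-1 cells pretreated 1 hr with compounds (up to 57.5 uM final), then stimulated with LPS (250 ng/mL final) plus ATP (1.25 mM final); secreted IL-1B measured by AlphaLISA after 16 hr, decreased signal indicating inhibition.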
TDP1 inh: qHTS Assay for Inhibitors of Tyrosyl-DNA Phosphodiesterase (TDP1). recombinant TDP1, AlphaScreen DNA substrate cleavage. 350,000 compounds, 0.28% hits. Potency, µM (series often up to 130 µM), for inactives: top-dose activity change, negative = inhibition, most hits filed as inhibitors. Tyrosyl-DNA phosphodiesterase 1 (Homo sapiens), Q9NUW8; note: potency is the fitted concentration of half-maximal effect; % is set by controls: 0 for no effect and ±100 for the full control effect; nearly all actives have a fitted effect of over 40% in size
Target sequence (Q9NUW8 whole entry, looked up): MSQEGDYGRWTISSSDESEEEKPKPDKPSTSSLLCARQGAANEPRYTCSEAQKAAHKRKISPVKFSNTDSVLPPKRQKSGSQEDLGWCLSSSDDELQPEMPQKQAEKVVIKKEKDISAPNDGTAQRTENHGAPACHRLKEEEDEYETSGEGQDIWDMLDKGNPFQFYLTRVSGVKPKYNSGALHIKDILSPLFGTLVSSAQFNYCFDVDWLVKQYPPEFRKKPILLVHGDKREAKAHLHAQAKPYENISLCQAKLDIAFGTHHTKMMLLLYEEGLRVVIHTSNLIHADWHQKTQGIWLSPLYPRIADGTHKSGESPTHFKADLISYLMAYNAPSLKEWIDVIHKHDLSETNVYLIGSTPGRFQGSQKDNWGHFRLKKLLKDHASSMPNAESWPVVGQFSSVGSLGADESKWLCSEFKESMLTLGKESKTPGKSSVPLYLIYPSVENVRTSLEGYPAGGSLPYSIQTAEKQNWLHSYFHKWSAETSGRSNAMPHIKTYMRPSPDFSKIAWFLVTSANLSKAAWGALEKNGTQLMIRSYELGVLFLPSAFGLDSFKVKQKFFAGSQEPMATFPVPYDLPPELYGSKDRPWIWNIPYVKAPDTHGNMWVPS
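Recombinant human Tdp1 (E. coli-expressed, 1 nM final) preincubated with compounds 15 min at room temperature, then 5'-biotin/3'-phosphotyrosine-FITC DNA substrate (15 nM final) added for 5 min. AlphaScreen beads (10 ug/ml final) added 10 min; cleavage lowers signal.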
TDP1 cell CPT: qHTS for Inhibitors of human tyrosyl-DNA phosphodiesterase 1 (TDP1): qHTS in cells in presence of CPT; chicken DT40 Tdp1-/-;hTDP1 cells + 20 nM CPT, ATP luminescence, 48 h; Potency, µM (series often up to 46.2 µM), for inactives: at the highest dose activity change, negative = growth inhibition, hits mostly inhibitors; 420,000 compounds, 12% hits; note: potency is the fitted concentration of half-maximal effect; % is set by controls: 0 for no effect and ±100 for the full control effect; nearly all actives have a fitted effect of over 55% in size
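Chicken DT40 Tdp1-/- cells complemented with human TDP1, 400 cells/well, exposed to compounds plus 20 nM camptothecin for at least 48 h at 37 C; viability read as ATP content by CellTiter-Glo luminescence.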
TGFb SMAD3 inh: qHTS for Inhibitors of TGF-b | 410,000 compounds, 1.2% hits | HepG2 CAGA-GFP TGF-b/SMAD3 reporter, GFP fluorescence, 18 h; TGF-beta stimulated, 500 pg/mL final | Potency, µM (top dose mostly 46.1 µM), for inactives: at the top dose activity, negative = inhibition, most hits filed as inhibitors; note: potency is the fitted concentration of half-maximal effect; % is set by controls: 0 for no effect and ±100 for the full control effect; nearly all actives have a fitted effect of over 65% in size
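Inhibition was scored as loss of TGF-beta-induced (500 pg/mL final, 18 hours, 37 degrees C) GFP in HEPG2 cells carrying a CAGA-GFP reporter, in DMEM with 1% FBS. Well GFP was summed per cell; Activity was normalised to unstimulated and stimulated DMSO wells, then concentration-response fitting.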
TGFb CAGA inh: qHTS for Inhibitors of TGF-b: Confirmation of Cherry Picks | shares compounds with TGFb SMAD3 inh | HepG2 CAGA-GFP TGF-b reporter, GFP fluorescence, 18 h; cells stimulated with TGF-beta, 500 pg/mL | Potency, µM (top dose mostly 46.1 µM), for the others: at the highest dose activity, negative = inhibition, most hits filed as inhibitors | 1,600 compounds, 63% hits; note: potency is the fitted concentration of half-maximal effect; % is set by controls: 0 for no effect and ±100 for the full control effect; nearly all actives have a fitted effect of over 65% in size
HepG2 tox-2: qHTS for Inhibitors of TGF-b: Cytotox Counterscreen for Cherry Picks; shares compounds with TGFb SMAD3 inh; HepG2 CAGA-GFP viability, ATP luminescence, 18 h; cells stimulated with TGF-beta, 500 pg/mL; Potency, µM (titrated, usually from 46.1 µM), inactives show top-dose activity, negative = cytotoxicity, most hits filed as inhibitors; 1,600 compounds, 27% hits; AID 720535, 2013; note: potency is the fitted concentration of half-maximal effect; % is set by controls: 0 for no effect and ±100 for the full control effect; nearly all actives have a fitted effect of over 70% in size
CCL64 TGFb inh: qHTS for Inhibitors of TGF-b: CCL64 Cells Orthogonal Assay for Cherry Picks | shares compounds with TGFb SMAD3 inh | 1,600 compounds, 41% hits | AID 720536, 2013 | Potency, µM (doses to about 46.1 µM), inactives show at the highest dose activity, negative = inhibition, actives largely listed as inhibitors | CCL64 CAGA-GFP reporter, TGF-b stimulated, GFP fluorescence, 18 h; note: potency is the fitted concentration of half-maximal effect; nearly all actives have a fitted effect of over 65% in size
TGFb COP inh: qHTS for Inhibitors of TGF-b: Hit Validation in HepG2 Cells using COP promoter; shares compounds with TGFb SMAD3 inh; HepG2 COP-GFP TGF-b reporter, GFP fluorescence, 18 h; cells stimulated by added recombinant TGF-beta; Potency, µM (top dose mostly 46.1 µM), without a hit: at the highest dose activity, negative = inhibition, hits mostly inhibitors; 1,600 compounds, 3% hits; note: potency is the fitted concentration of half-maximal effect; nearly all actives have a fitted effect of over 70% in size
* marks the source's active call; other numbers are inactive results; ? = inconclusive; . = no result shown. Unless noted, calls come from the whole dose curve; as a rule, active = well fitted curve in the direction sought with a large enough effect; inconclusive = small, poorly fitted or top-dose-only effect, or another doubt; inactive = no such curve, though single readings can be large; an effect the other way counts as inactive or inconclusive.

SMILES | DT40 TDP1 no CPT | HepG2 tox-1 | IL-1B inflam inh | TDP1 inh | TDP1 cell CPT | TGFb SMAD3 inh | TGFb CAGA inh | HepG2 tox-2 | CCL64 TGFb inh | TGFb COP inh
CC(=O)Nc1ncc(Cc2cc(Cl)ccc2Cl)s1 | ? | 0.7% | 58.9 | 7.4% | -28.0% | ? | ? | 2.4% | -0.2% | 16.8%
O=C(N[C@@H](Cc1ccccc1)C(=O)OCc1ccccc1)c1ccco1 | ? | -17.8% | -2.9 | -2.4% | -0.9% | 9.3% | . | . | . | .
CN1CCN(Cc2cc(COCc3ccccc3)c3cccnc3c2O)CC1 | 3.26µM* | -30.4% | -96.8* | 11.2% | 3.26µM* | 4.47µM* | -18.2% | ? | 7.31µM* | 5.5%
CC1C(=O)N(Cc2cn(CCC3OCCCO3)nn2)CCS(=O)(=O)N1Cc1ccc(-c2ccc(Cl)cc2)cc1 (centres undefined) | 6.51µM* | -27.4% | -7.4 | . | 11.6µM* | 12.6µM* | ? | ? | ? | 67.1%
O=S(=O)(c1ccc2nc(SCc3ccc(Cl)cc3)[nH]c2c1)N1CCOCC1 | -8.7% | -18.9% | -25.2 | 5.8% | -20.7% | 10µM* | 11.6µM* | -23.4% | ? | 20.0%
CCc1ccc(CCC(=O)Nc2ncc(Cc3ccccc3Cl)s2)o1 | 5.8µM* | -34.5% | -0.9 | 0.6% | 5.17µM* | 2µM* | ? | -18.7% | -28.2% | -6.0%
CCOC(=O)c1c(C)[nH]c(C)c1S(=O)(=O)NCC(=O)Nc1ccc(C)c(N(C)C)c1 | -19.1% | -3.8% | . | 5.3% | -23.2% | -22.9% | . | . | . | .
CC(C)Cc1nc2oc3c(Cl)ncnc3c2c2c1CCCC2 | ? | 4.8% | -9.2 | . | ? | 16.8% | . | . | . | .
CCOC(=O)c1[nH]c2c(c1C)C(=O)CC(c1ccco1)C2 (centres undefined) | 0.0411µM* | 4.5% | 81.8 | ? | 0.581µM* | ? | 7.31µM* | 9.5% | 2.06µM* | ?
CCOC(=O)c1cc(-c2ccc(F)cc2)n(CC(=O)N2CCCC2)c1C | ? | 5.4% | -13.7 | 4.1% | 0.5% | 17.8% | . | . | . | .
CC(=O)Nc1ccc(NC(=O)C2Cc3c(-c4ccc5c(c4)OCO5)ccnc3O2)cc1 (centres undefined) | -5.7% | -11.2% | -1.6 | . | -7.2% | 15.1% | . | . | . | .

Screening data as filed in PubChem BioAssay.
